Results taken from paper PMC7862700, “An all-to-all approach to the identification of sequence-specific readers for epigenetic DNA modifications on cytosine”.

Tests used:
Assay in all cases: DAPPL (digital affinity profiling via proximity ligation, sequencing); 10 mM Tris-HCl pH 7.5, 50 mM NaCl, 1 mM DTT, 4% glycerol, room temperature, 30 min; GST-TFs on glutathione beads, 16-mer random dsDNA library, 0.1% formaldehyde crosslink after washing; high values mean tight binding
FEV = target: T1, FEV (Homo sapiens, UniProt Q99581 1-238); details: protein: recombinant; tags: N-terminal GST; dsDNA, one strand shown
T1 sequence: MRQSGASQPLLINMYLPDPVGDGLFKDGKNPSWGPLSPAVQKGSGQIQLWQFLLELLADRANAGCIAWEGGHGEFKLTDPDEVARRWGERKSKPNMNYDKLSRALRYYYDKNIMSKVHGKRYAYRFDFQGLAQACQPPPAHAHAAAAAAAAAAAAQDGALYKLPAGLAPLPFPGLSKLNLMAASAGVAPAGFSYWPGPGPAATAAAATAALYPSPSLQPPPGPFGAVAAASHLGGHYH
Method in brief: (§1)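 Binding signal is defined as a hexamer's read frequency for one factor over its frequency for the tag-only sample. To obtain reads, GST-fused human transcription factors were expressed in yeast, captured on glutathione beads, barcoded with DNA and pooled with that sample. Pools met 200 nmole of a 16-mer random double-stranded DNA library in Tris/NaCl/DTT/glycerol buffer for 30 min at room temperature before washing, 0.1% formaldehyde crosslinking, proximity ligation (BsaI/T4 ligase, 1 h, 37 °C), PCR and Illumina NextSeq500 sequencing.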

ETV5 = ETV5 (Homo sapiens, UniProt P41161 1-510); details: protein: recombinant; tags: N-terminal GST; dsDNA, one strand shown
Chain of ETV5 (P41161 whole entry): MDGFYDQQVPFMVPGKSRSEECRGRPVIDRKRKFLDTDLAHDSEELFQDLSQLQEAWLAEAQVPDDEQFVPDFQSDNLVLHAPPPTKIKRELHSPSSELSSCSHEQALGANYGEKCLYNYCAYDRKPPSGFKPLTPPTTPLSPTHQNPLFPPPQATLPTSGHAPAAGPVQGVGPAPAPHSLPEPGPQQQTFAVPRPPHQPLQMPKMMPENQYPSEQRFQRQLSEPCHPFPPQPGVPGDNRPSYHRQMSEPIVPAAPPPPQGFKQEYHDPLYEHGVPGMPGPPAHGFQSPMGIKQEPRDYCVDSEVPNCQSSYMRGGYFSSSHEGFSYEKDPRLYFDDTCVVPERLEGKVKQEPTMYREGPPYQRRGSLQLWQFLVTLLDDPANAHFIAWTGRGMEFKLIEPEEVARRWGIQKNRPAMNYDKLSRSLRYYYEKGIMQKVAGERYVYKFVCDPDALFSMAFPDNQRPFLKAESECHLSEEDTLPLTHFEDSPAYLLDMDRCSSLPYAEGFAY
Method in brief: as §1

HSF1 = HSF1 (Homo sapiens, UniProt Q00613 1-529); details: protein: recombinant; tags: N-terminal GST; chain copies: 3; dsDNA, one strand shown
Chain of HSF1 (Q00613 whole entry): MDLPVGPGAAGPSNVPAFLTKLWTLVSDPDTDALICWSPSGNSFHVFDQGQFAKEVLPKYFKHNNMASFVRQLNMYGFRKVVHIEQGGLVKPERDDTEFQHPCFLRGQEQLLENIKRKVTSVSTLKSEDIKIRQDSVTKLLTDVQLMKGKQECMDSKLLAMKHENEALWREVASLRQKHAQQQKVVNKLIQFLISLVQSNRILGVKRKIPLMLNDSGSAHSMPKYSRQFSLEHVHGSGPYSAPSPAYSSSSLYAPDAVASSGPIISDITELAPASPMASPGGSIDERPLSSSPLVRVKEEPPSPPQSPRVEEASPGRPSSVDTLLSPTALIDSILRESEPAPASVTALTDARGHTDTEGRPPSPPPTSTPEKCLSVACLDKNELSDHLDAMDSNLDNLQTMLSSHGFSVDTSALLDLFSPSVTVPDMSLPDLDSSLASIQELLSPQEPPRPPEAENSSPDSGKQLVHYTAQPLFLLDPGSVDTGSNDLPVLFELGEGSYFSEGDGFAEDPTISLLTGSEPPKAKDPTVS
Method in brief: as §1

SPIC = target: T2, SPIC (Homo sapiens, UniProt Q8N5J4 1-248); details: protein: recombinant; tags: N-terminal GST; dsDNA, one strand shown
T2 sequence: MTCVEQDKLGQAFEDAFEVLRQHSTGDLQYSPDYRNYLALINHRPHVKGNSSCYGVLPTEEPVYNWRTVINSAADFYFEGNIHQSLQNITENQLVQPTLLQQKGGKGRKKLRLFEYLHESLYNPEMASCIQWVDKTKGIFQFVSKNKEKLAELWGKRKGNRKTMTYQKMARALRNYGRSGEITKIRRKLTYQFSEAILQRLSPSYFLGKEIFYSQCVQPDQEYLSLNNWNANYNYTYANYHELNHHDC
Method in brief: as §1

ELF4 = ELF4 (Homo sapiens, UniProt Q99607 1-663); details: protein: recombinant; tags: N-terminal GST; dsDNA, one strand shown
Chain of ELF4 (Q99607 whole entry): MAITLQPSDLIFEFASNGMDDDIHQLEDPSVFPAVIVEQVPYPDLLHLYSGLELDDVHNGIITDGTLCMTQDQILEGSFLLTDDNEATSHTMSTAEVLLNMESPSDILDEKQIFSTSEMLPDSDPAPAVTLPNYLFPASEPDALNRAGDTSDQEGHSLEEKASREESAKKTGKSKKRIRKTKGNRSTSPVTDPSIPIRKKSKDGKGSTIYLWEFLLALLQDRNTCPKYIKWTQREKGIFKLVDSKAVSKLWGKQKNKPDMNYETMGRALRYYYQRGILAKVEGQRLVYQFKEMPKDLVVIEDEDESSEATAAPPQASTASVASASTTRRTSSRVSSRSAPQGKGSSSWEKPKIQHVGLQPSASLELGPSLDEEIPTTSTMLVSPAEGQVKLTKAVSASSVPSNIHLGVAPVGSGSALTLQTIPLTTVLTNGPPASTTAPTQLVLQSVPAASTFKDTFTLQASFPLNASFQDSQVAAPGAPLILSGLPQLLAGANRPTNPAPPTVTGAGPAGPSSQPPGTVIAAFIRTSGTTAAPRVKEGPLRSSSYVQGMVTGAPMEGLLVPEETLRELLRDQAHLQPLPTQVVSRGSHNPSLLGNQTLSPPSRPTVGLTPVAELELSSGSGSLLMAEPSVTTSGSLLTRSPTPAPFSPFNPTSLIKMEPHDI
Method in brief: as §1

ELK4 = target: T3, ELK4 (Homo sapiens, UniProt P28324-2 1-405); details: protein: recombinant; tags: N-terminal GST; dsDNA, one strand shown
T3 sequence: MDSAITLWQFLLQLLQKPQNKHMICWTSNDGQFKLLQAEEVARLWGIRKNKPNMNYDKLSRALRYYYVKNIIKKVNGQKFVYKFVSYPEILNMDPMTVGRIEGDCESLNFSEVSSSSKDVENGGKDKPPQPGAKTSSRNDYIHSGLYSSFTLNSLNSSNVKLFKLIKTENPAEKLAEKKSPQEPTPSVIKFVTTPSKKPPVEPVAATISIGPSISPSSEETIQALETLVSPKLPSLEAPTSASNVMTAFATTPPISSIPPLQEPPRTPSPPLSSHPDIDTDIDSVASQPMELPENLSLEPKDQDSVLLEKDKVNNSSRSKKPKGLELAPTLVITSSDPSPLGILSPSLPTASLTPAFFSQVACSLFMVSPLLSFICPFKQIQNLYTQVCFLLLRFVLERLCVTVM
Method in brief: as §1

ETV2 = target: T4, ETV2 (Homo sapiens, UniProt O00321 1-342); details: protein: recombinant; tags: N-terminal GST; dsDNA, one strand shown
T4 sequence: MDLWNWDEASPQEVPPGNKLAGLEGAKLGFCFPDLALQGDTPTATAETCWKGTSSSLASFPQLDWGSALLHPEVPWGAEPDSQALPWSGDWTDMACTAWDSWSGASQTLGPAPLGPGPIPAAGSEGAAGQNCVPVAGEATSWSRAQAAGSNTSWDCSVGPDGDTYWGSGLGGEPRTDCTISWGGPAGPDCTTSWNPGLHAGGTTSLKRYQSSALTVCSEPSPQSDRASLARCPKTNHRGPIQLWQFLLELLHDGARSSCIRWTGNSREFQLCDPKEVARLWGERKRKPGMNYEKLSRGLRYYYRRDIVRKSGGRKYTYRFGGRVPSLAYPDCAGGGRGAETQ
Method in brief: as §1

ELF3 = target: T5, ELF3 (Homo sapiens, UniProt P78545 1-371); details: protein: recombinant; tags: N-terminal GST; dsDNA, one strand shown
T5 sequence: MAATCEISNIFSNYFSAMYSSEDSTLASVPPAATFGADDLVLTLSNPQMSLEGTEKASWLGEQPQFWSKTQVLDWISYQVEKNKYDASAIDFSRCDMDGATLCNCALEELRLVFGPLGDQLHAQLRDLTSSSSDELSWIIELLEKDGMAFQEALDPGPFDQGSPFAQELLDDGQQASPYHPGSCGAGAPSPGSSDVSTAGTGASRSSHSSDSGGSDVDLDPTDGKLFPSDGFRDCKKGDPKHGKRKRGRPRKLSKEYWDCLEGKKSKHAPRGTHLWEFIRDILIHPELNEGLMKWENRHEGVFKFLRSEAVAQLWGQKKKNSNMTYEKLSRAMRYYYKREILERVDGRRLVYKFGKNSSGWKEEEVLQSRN
Method in brief: as §1

CRX = CRX (Homo sapiens, UniProt O43186 1-299); details: protein: recombinant; tags: N-terminal GST; dsDNA, one strand shown
Chain of CRX (O43186 whole entry): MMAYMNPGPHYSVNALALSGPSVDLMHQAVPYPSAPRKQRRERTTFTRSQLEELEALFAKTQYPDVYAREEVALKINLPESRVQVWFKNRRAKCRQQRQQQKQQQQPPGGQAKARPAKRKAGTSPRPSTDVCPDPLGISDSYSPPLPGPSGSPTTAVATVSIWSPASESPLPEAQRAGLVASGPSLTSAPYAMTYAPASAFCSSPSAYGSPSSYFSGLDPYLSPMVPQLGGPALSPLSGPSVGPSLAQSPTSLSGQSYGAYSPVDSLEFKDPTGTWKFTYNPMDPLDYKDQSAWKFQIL
Method in brief: as §1

ETV1 = ETV1 (Homo sapiens, UniProt P50549 1-477); details: protein: recombinant; tags: N-terminal GST; dsDNA, one strand shown
Chain of ETV1 (P50549 whole entry): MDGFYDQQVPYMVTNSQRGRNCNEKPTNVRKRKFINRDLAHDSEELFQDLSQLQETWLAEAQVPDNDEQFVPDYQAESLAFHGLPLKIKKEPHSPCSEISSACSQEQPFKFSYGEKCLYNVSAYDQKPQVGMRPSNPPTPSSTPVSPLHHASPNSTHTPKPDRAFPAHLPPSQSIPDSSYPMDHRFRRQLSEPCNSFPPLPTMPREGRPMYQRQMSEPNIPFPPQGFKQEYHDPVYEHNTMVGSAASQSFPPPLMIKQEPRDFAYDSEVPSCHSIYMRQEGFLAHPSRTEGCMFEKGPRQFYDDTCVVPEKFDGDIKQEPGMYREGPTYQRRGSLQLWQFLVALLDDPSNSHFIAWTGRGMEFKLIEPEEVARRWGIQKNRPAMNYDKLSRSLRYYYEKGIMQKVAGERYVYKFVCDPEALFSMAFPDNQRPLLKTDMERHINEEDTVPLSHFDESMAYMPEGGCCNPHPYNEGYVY
Method in brief: as §1

ERF = target: T6, ERF (Homo sapiens, UniProt P50548 1-548); details: protein: recombinant; tags: N-terminal GST; dsDNA, one strand shown
T6 sequence: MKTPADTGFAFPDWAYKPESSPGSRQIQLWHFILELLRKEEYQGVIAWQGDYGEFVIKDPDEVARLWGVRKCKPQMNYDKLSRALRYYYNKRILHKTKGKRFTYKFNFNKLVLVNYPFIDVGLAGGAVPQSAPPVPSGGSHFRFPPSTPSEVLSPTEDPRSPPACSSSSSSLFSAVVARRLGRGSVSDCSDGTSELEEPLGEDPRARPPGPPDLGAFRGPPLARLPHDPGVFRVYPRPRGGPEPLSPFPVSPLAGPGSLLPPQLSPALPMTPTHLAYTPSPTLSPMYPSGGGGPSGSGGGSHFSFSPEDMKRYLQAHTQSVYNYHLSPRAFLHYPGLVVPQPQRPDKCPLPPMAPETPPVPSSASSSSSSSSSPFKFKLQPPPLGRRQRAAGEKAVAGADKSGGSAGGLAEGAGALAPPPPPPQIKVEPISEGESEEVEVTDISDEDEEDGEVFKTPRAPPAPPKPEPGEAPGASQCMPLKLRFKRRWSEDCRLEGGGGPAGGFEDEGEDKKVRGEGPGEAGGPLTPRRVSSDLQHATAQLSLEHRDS
Method in brief: as §1

ETV3L = target: T7, ETV3L (Homo sapiens, UniProt Q6ZN32 1-361); details: protein: recombinant; tags: N-terminal GST; dsDNA, one strand shown
T7 sequence: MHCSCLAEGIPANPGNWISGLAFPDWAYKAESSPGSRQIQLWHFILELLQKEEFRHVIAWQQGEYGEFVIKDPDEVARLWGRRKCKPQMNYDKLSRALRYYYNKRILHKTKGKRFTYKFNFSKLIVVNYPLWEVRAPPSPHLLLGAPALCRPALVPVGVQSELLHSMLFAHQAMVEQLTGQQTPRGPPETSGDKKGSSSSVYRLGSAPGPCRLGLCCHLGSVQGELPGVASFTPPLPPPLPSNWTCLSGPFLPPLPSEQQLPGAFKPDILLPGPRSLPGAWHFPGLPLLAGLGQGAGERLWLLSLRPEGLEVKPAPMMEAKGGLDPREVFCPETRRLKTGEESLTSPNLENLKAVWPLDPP
Method in brief: as §1

ETS2 = target: T8, ETS2 (Homo sapiens, UniProt P15036 1-469); details: protein: recombinant; tags: N-terminal GST; dsDNA, one strand shown
T8 sequence: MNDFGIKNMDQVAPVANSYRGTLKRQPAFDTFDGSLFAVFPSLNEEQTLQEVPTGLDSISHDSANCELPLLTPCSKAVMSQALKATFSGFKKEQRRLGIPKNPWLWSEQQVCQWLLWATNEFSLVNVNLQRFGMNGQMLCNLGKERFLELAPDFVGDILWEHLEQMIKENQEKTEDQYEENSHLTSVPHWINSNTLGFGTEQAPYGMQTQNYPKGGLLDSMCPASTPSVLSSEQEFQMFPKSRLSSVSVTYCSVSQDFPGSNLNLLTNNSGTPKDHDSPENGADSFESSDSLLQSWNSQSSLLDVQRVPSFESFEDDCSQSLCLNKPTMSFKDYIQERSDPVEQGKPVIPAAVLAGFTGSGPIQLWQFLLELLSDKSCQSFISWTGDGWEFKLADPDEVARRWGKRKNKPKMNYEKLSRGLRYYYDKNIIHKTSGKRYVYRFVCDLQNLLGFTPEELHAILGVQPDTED
Method in brief: as §1

SPDEF = target: T9, SPDEF (Homo sapiens, UniProt O95238 1-335); details: protein: recombinant; tags: N-terminal GST; dsDNA, one strand shown
T9 sequence: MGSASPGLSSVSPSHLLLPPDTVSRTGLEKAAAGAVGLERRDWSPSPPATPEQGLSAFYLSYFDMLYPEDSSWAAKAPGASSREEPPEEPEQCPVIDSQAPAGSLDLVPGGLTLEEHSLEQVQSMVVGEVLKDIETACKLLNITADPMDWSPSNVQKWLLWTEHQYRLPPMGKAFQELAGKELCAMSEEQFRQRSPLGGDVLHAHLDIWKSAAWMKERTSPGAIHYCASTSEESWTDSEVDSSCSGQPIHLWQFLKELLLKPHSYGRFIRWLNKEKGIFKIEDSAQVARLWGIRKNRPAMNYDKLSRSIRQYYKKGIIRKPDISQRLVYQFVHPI
Method in brief: as §1

ETV7 = target: T10, ETV7 (Homo sapiens, UniProt Q9Y603 1-341); details: protein: recombinant; tags: N-terminal GST; dsDNA, one strand shown
T10 sequence: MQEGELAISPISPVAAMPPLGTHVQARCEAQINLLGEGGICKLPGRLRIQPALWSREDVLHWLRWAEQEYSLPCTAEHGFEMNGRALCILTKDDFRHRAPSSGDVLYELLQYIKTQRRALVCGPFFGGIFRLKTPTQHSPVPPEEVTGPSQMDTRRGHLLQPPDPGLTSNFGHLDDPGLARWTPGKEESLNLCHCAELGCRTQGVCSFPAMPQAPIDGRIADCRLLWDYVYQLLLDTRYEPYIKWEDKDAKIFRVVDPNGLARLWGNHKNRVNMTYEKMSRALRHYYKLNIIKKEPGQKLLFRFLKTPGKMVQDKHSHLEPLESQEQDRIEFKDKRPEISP
Method in brief: as §1

ELF5 = target: T11, ELF5 (Homo sapiens, UniProt Q9UKW6-2 1-255); details: protein: recombinant; tags: N-terminal GST; dsDNA, one strand shown
T11 sequence: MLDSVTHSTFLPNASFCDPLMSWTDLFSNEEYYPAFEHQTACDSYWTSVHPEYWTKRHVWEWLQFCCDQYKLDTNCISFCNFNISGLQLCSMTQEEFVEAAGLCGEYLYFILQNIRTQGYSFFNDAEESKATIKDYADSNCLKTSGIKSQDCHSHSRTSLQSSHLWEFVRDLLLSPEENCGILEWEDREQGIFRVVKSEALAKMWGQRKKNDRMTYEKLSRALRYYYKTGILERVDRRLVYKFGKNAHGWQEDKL
Method in brief: as §1

ETV3 = target: T12, ETV3 (Homo sapiens, UniProt P41162-2 1-143); details: protein: recombinant; tags: N-terminal GST; dsDNA, one strand shown
T12 sequence: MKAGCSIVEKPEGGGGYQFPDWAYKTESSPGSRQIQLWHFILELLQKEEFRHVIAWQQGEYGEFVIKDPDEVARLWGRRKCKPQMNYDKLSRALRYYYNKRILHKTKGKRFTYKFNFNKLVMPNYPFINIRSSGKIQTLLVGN
Method in brief: as §1

ETV6 = ETV6 (Homo sapiens, UniProt P41212 1-452); details: protein: recombinant; tags: N-terminal GST; dsDNA, one strand shown
Chain of ETV6 (P41212 whole entry): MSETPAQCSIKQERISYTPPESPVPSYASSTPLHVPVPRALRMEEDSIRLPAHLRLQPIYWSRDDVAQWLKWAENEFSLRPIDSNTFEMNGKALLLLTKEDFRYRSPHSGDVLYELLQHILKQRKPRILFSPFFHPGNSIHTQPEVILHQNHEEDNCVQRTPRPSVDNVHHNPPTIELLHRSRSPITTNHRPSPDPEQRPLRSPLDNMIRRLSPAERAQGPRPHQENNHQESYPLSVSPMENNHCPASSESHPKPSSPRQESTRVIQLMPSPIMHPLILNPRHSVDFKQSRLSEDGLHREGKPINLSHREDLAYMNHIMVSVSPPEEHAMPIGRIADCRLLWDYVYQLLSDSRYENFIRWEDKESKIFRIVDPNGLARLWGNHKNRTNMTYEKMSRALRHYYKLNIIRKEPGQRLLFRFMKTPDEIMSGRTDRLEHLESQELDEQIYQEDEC
Method in brief: as §1

For TAATGC, which binding signal (FEV) is on record?
The binding signal was 1.17 fold enrichment (6-mer frequency, TF over GST control).

What about the binding signal (ETV5) of the same sequence?
The binding signal was 1.16 fold enrichment (6-mer frequency, TF over GST control).

What about the binding signal (HSF1) of the same sequence?
The binding signal was 1.63 fold enrichment (6-mer frequency, TF over GST control).

What about the binding signal (SPIC) of the same sequence?
The binding signal was 1.21 fold enrichment (6-mer frequency, TF over GST control).

What about the binding signal (ELF4) of the same sequence?
The binding signal was 1.28 fold enrichment (6-mer frequency, TF over GST control).

And the binding signal (ELK4)?
Its binding signal is 1.23 fold enrichment (6-mer frequency, TF over GST control).

And the binding signal (ETV2)?
Its binding signal is 1.29 fold enrichment (6-mer frequency, TF over GST control).

What about the binding signal (ELF3) of the same sequence?
Its binding signal is 1.23 fold enrichment (6-mer frequency, TF over GST control).

What about the binding signal (CRX) of the same sequence?
The binding signal was 2.32 fold enrichment (6-mer frequency, TF over GST control).

And the binding signal (ETV1)?
Its binding signal is 1.28 fold enrichment (6-mer frequency, TF over GST control).

And the binding signal (ERF)?
Its binding signal is 1.07 fold enrichment (6-mer frequency, TF over GST control).

And the binding signal (ETV3L)?
The binding signal was 1.16 fold enrichment (6-mer frequency, TF over GST control).

And the binding signal (ETS2)?
Its binding signal is 1.2 fold enrichment (6-mer frequency, TF over GST control).

What about the binding signal (SPDEF) of the same sequence?
The binding signal was 1.17 fold enrichment (6-mer frequency, TF over GST control).

And the binding signal (ETV7)?
Its binding signal is 1.13 fold enrichment (6-mer frequency, TF over GST control).

And the binding signal (ELF5)?
Its binding signal is 1.17 fold enrichment (6-mer frequency, TF over GST control).

What about the binding signal (ETV3) of the same sequence?
Its binding signal is 1.16 fold enrichment (6-mer frequency, TF over GST control).

And the binding signal (ETV6)?
The binding signal was 1.13 fold enrichment (6-mer frequency, TF over GST control).
